Screening data as filed in PubChem BioAssay.
TMEM16A inh – TMEM16A chloride channel inhibitors, primary screen, cell-based, HTS | Anoctamin-1 (Mus musculus), Q8BHY3 | HEK293 TMEM16A/YFP iodide influx fluorescence, ionomycin | normalized B-score (activity score, 25-100; higher = stronger inhibition) at 10 µM | 310,000 compounds, 1.2% hits | AID 588511, 2011;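 active = ratio plate-corrected score three or more library SD toward inhibition, starting fluorescence score within five deviations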;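 note: score derived from kinetic fluorescence span divided by baseline fluorescence per well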
ANO1 activ – TMEM16A chloride channel activators or potentiators, primary screen, cell-based, HTS; HEK293 TMEM16A/YFP-H148Q/I152L, iodide quench fluorescence; hits give low values; B-score at 10 µM; 340,000 compounds, 0.3% hits;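 active = fluorescence-ratio B-score plate-corrected deviation score at least 3 library SD below zero, with starting fluorescence score within 5 deviations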;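 note: channel opened by trigger with iodide after compound preincubation; score built on the fluorescence ratio of max minus min over baseline; more negative score means more quench and so TMEM16A activation or potentiation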
CHT inh – inhibitors of human choline transporter CHT. High affinity choline transporter 1 (Homo sapiens), Q9GZV3. CHT-expressing cells, membrane potential dye, choline response; hits give low values. B-score at 10 µM. 310,000 compounds, 0.86% hits;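 active = B-score over 3 SD under the library average, and starting fluorescence ratio not unusually high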;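 note: choline stimulus applied at its EC90 after an EC20 pre-addition; B-score computed on integrated fluorescence ratio after choline addition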
CHT allo act – CHT positive allosteric modulators, primary screen, cell-based, membrane potential dye, choline EC20; AID 488977, 2010; B-score at 10 µM; 310,000 compounds, 0.49% hits; CHT-expressing cells; hits give high values; LV-AA mutant CHT in HEK293 cells;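 active = initial fluorescence not abnormally high and integrated response B-score, plate-corrected, over 3 SD above library mean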
TMEM16A reconf – TMEM16A chloride channel inhibitors, confirmation, cell-based, re-confirmation. shares compounds with TMEM16A inh. HEK293 TMEM16A/YFP-H148Q, iodide quench fluorescence; ionomycin added to raise cell calcium. inhibition, % at 10 µM. 2,300 compounds, 39% hits. AID 652189, 2013;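 active = mean duplicate percent inhibition, scaled so buffer wells are 0 and the reference blocker 100, over three buffer SD above buffer mean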
TMEM16A Ca cntr – calcium mobilization in TMEM16A/YFP HEK293 cells, confirmation, counter-screen for TMEM16A inhibitor project. 2,300 compounds, 2% hits. calcium response (% of ionomycin), % at 10 µM. Fluo4 calcium mobilization. shares compounds with TMEM16A inh. AID 652231, 2013;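 active = duplicate-averaged calcium signal over 20% of the ionomycin maximum, relative to buffer baseline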;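 note: each well's signal is peak minus trough fluorescence divided by its pre-addition baseline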
YFP-HEK293 quench – iodide YFP quench changes in parental YFP-HEK293, counter-screen for TMEM16A inhibitor project, cell-based | 2,300 tested, under 10 active | YFP ratio F(max-min)/F0 at 10 µM | shares compounds with TMEM16A inh | ionomycin | AID 652233, 2013;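 active = yellow fluorescent protein signal ratio exceeding the buffer control mean by over 5 SD of those controls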;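 note: ratio is mean of duplicate wells from kinetic YFP trace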
ClC-1 rat inh – ClC-1 chloride channel inhibition, selectivity assay for TMEM16A inhibitor project, cell-based, voltage-dependent ClC-1. shares compounds with TMEM16A inh. 2,300 tested, under 10 active. CHO ClC-1-YFP, iodide influx fluorescence quench; iodide control reads 0, buffer control 100. AID 652236, 2013. ratio percent, % at 10 µM;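 active = duplicate-mean ratio percent above the mean of iodide-only control wells, which defines zero, plus 5 of their SD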;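 note: higher percent means stronger block of ClC-1 iodide influx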
Target sequence (P35524 whole entry, looked up): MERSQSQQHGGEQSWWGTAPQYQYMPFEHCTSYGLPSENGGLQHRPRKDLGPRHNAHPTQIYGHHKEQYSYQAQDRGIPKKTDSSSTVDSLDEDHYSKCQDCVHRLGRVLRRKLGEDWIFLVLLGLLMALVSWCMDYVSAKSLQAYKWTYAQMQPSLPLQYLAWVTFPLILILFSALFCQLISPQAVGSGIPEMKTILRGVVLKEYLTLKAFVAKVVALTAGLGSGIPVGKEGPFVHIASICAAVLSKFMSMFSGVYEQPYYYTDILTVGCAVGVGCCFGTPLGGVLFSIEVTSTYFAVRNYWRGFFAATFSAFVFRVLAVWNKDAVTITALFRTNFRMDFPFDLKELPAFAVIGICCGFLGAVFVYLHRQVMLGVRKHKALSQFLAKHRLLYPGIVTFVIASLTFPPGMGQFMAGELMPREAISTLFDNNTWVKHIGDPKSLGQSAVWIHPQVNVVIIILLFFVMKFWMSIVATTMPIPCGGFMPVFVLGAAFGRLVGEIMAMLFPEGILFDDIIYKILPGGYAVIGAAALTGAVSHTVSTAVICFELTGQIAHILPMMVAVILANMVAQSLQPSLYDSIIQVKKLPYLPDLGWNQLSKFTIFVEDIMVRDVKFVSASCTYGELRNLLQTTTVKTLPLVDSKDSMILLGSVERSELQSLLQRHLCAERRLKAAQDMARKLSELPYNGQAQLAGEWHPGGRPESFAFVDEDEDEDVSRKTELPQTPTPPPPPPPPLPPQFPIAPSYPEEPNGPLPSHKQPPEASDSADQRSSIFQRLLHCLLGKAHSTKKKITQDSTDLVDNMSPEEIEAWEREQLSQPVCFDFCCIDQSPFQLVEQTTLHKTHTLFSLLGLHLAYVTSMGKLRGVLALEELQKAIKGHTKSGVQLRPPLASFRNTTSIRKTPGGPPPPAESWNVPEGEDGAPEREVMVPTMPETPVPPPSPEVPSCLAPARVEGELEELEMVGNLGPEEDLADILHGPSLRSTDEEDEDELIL
Large screens that a line does not name were inactive (follow-up assays come after a bar, where shown). Compounds with a hit are over-represented: about 2.4% of the library has one in this group of screens.

CCOC(=O)C1=C(c2ccccc2)OC(N)=C(C#N)C1c1ccco1 (stereo unspecified)	TMEM16A inh 25 | TMEM16A reconf inactive | TMEM16A Ca cntr inactive | YFP-HEK293 quench inactive | ClC-1 rat inh inactive
CCOC(=O)C1(CCc2ccccc2)CCN(Cc2ccn[nH]2)CC1	none
CSc1ccc(C(=O)C2CCCN(C(=O)CCn3cncn3)C2)cc1 (stereo unspecified)	none
CCOC(=O)c1ccc(NC(=S)NCCc2ccccc2)cc1	TMEM16A inh 25 | TMEM16A reconf 18% | TMEM16A Ca cntr inactive | YFP-HEK293 quench inactive | ClC-1 rat inh inactive
CCC1Sc2ccccc2N(CC(=O)NCCC2=CCCCC2)C1=O (stereo unspecified)	none | TMEM16A reconf inactive | TMEM16A Ca cntr inactive | YFP-HEK293 quench inactive | ClC-1 rat inh inactive
CC(C)Cn1c(N)c(C(=O)COC(=O)c2ccc(F)cc2)c(=O)n(C)c1=O	none
CCCCCc1cc(O)c2c(C)cc(=O)oc2c1	TMEM16A inh 100 | TMEM16A reconf 16% | TMEM16A Ca cntr inactive | YFP-HEK293 quench inactive | ClC-1 rat inh inactive
CCC(C(=O)OCn1nnc2ccccc2c1=O)c1ccccc1 (stereo unspecified)	none
CCOC(=O)c1c(NC(=O)Cn2nc([N+](=O)[O-])c(Br)c2C)sc2c1CCC(C)C2 (stereo unspecified)	none
CCCCN(Cc1ccccc1)S(=O)(=O)c1cc(Br)cc2c1N(C(C)=O)C(C)C2 (stereo unspecified)	TMEM16A inh 25 | TMEM16A reconf inactive | TMEM16A Ca cntr inactive | YFP-HEK293 quench inactive | ClC-1 rat inh inactive
O=C(CCS(=O)(=O)c1ccc(Cl)cc1)NC1CCCC1	none (no result: TMEM16A inh, CHT inh, CHT allo act)
Cc1noc(C)c1COC(=O)c1cc(C)n(-c2ccccc2)c1C	TMEM16A inh 25 | TMEM16A reconf 22% | TMEM16A Ca cntr inactive | YFP-HEK293 quench inactive | ClC-1 rat inh inactive
CCCCNC(=O)C1CCCN1C(=O)Nc1ccccc1 (stereo unspecified)	none
Cn1cccc1C1C=C(c2ccc(C(C)(C)C)cc2)Nc2ncnn21 (stereo unspecified)	TMEM16A inh 100 | TMEM16A reconf 50% | TMEM16A Ca cntr inactive | YFP-HEK293 quench inactive | ClC-1 rat inh inactive
Cc1cc(C)c(C(=O)OCc2csc(CC(=O)Nc3ccccc3C)n2)c(C)c1	TMEM16A inh 25 | TMEM16A reconf inactive | TMEM16A Ca cntr inactive | YFP-HEK293 quench inactive | ClC-1 rat inh inactive
CC(=O)N1CCc2c(sc(NC(=O)c3ccc([N+](=O)[O-])o3)c2C#N)C1	none (no result: TMEM16A inh, CHT inh, CHT allo act)
Cc1ccc(NC(=O)C(C)c2ccc(-c3ccccc3)c(F)c2)c(C)c1 (stereo unspecified)	TMEM16A inh 25 | TMEM16A reconf inactive | TMEM16A Ca cntr inactive | YFP-HEK293 quench inactive | ClC-1 rat inh inactive
COc1ccc(NC(=O)C(CC(=O)O)Cc2ccc(C)cc2)cc1 (stereo unspecified)	none
COc1cc(C(=O)N2CCN(c3ncnc4sc(C)c(C)c34)CC2)cc(OC)c1OC	TMEM16A inh 25 | TMEM16A reconf inactive | TMEM16A Ca cntr inactive | YFP-HEK293 quench inactive | ClC-1 rat inh inactive
O=C(c1cc(COc2cccc3cnccc23)on1)N1CCCC(CCCO)C1 (stereo unspecified)	TMEM16A inh 25 | TMEM16A reconf 40.5% | TMEM16A Ca cntr inactive | YFP-HEK293 quench inactive | ClC-1 rat inh inactive
CCN(CC)S(=O)(=O)c1ccc(C(=O)OCC(=O)NCCN2C(=O)CSC2=O)cc1	none
CCOC(=O)C(CC)(CCC(=O)OC)c1csc(Nc2ccccc2O)n1 (stereo unspecified)	none (no result: ANO1 activ)
COc1ccc(CC(=O)OCC(=O)NC2CCCC(C)C2C)cc1OC (stereo unspecified)	none (no result: TMEM16A inh, CHT inh, CHT allo act)
Cc1ccc(C)c(OCC(=O)Nc2nc3ccc([N+](=O)[O-])cc3s2)c1C	TMEM16A inh 100 | TMEM16A reconf inactive | TMEM16A Ca cntr inactive | YFP-HEK293 quench inactive | ClC-1 rat inh inactive
CC1=C(C(=O)OC(C)C)C(c2ccccc2)NC(=O)N1C (stereo unspecified)	none
O=C(Nc1cccc(S(=O)(=O)N2CCCCC2)c1)Nc1ccc(Cl)cc1Cl	TMEM16A inh 100 | TMEM16A reconf inactive | TMEM16A Ca cntr inactive | YFP-HEK293 quench inactive | ClC-1 rat inh inactive
S=c1[nH]ccn1Cc1ccccc1	none
Cc1cc(C)c(S(=O)(=O)NCc2ccncc2)c(C)c1	TMEM16A inh 100 | TMEM16A reconf 30% | TMEM16A Ca cntr inactive | YFP-HEK293 quench inactive | ClC-1 rat inh inactive
Cc1ccccc1C(=O)N1CCN(c2ccc(NC(=O)c3ccco3)cc2Cl)CC1	TMEM16A inh 100 | TMEM16A reconf inactive | TMEM16A Ca cntr inactive | YFP-HEK293 quench inactive | ClC-1 rat inh inactive
CCOC(=O)c1cnc2c(OC)cccc2c1N1CCN(c2ccccc2OC)CC1	none
Cc1cc(C)n2nc(C(=O)N/N=C/c3ccccc3Cl)nc2n1	none
COc1cc(-c2noc(CCC(=O)NC3CCCCC3)n2)cc(OC)c1OC	none
CCCCn1c(SCC(=O)NNC(=O)c2ccccc2)n[nH]c1=O	none (no result: TMEM16A inh, CHT inh, CHT allo act)
COc1ccc(C(C)=O)cc1COc1nc(C)nc2ccccc12	none
Cc1cc(C)c2c(CN3CCOCC3)cc(=O)oc2c1	none
CCOC(=O)c1c(NC(=O)CSc2nnc(Cc3ccccc3)o2)sc(C)c1C	TMEM16A inh 100 | TMEM16A reconf inactive | TMEM16A Ca cntr inactive | YFP-HEK293 quench inactive | ClC-1 rat inh inactive
c1ccc2c(c1)OCC(c1csc3ncnc(N4CCCC4)c13)O2 (stereo unspecified)	TMEM16A inh 25 | TMEM16A reconf 20% | TMEM16A Ca cntr inactive | YFP-HEK293 quench inactive | ClC-1 rat inh inactive
COc1ccccc1NC(=O)N1C2CCCC1CC(NC(=O)c1ccccc1)C2 (stereo unspecified)	none
CS(=O)(=O)C1=NSC2=NC(=O)/C(=C\c3ccc(OC(=O)c4ccco4)cc3)C(=N)N21	none (no result: ANO1 activ)
COc1ccccc1CNc1ncnc2sccc12	TMEM16A inh 25 | TMEM16A reconf inactive | TMEM16A Ca cntr inactive | YFP-HEK293 quench inactive | ClC-1 rat inh inactive
CC1CC(C)CN(Cc2nc3c(c(=O)n(C)c(=O)n3C)n2CCN2CCOCC2)C1 (stereo unspecified)	TMEM16A inh 100 | TMEM16A reconf inactive | TMEM16A Ca cntr inactive | YFP-HEK293 quench inactive | ClC-1 rat inh inactive
N#Cc1c(-c2cccc(Br)c2)cc(-c2cccnc2)nc1N	TMEM16A inh 25 | TMEM16A reconf 25% | TMEM16A Ca cntr inactive | YFP-HEK293 quench inactive | ClC-1 rat inh inactive
